# From PubChem
# Rows were chosen to be rich in hits. Some 6.6% of all compounds tested hit in one or more screens of this group.
# PTAP TSG101 blk – blocks PTAP/TSG101 interaction to inhibit HIV-1 budding | Q99816 | Fluorescence polarization, FITC-PTAP peptide / Tsg101 binding | Potency, µM (doses to about 115 µM), for the others: top-dose activity change, negative = inhibition, actives largely listed as inhibitors | 340,000 tested, under 10 active; active = well fitted inhibition curve with a large enough effect in the main read-out, with a control signal flat, not every such curve was filed as active; inconclusive = small, poorly fitted or top-dose-only effect, or effect the other way, or a change in a side signal; inactive = no such curve, though single readings can be large or run the other way; note: % of control where 0% means no effect
# Target sequence (Q99816 whole entry, looked up): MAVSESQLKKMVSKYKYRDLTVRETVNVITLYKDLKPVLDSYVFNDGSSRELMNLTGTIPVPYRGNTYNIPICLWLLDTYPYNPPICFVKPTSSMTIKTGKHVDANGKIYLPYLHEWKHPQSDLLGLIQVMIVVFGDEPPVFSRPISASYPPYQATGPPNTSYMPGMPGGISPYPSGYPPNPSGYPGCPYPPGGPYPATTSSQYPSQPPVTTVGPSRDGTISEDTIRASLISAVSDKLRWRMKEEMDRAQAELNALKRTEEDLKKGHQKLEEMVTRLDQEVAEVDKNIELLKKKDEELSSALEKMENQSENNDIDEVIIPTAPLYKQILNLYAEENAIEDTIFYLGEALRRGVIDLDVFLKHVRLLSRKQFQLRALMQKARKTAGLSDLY
#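 Tsg101 binding domain (10 uM final) was mixed with compound and a FITC-labeled PTAP peptide (50 nM final) in HEPES pH 7.5 buffer with NaCl, Tween 20, EDTA and TCEP; fluorescence polarization was read after 20 min at r.t.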
# KB-V1 MDR tox – KB-V1 MDR subline cytotoxicity | Potency, µM (top dose mostly 46.1 µM), most hits filed as cytotoxic | actives 3.4% (n = 400,000) | KB-V1 MDR cells viability, CellTiter-Glo, 72 h; note: % is set by controls: 0 for no effect and ±100 for the full control effect; nearly all actives have a fitted effect of over 60% in size
#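 KB-V1, DMEM (no phenol red) + 10% FBS; cpd pin-transferred, titration series; 72 h, 37 degrees C; CellTiter-Glo, luminescence. Data normalized, curve-fit.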
# MCF10A rereplic – inducers of DNA re-replication in MCF 10A breast cells | actives 2.9% (n = 350,000) | MCF 10A DNA re-replication, Hoechst nuclear intensity, 48 h | Potency, µM (doses to about 46.1 µM), for the others: top-dose activity, positive = re-replication, most hits filed as activators | AID 624296; note: % of control where 0% means no effect; nearly all actives have a fitted effect of over 50% in size
# KB-3-1 tox – kills parental KB-3-1 adenocarcinoma cells | KB-3-1 viability, CellTiter-Glo ATP luminescence, 72 h | Potency, µM (top dose mostly 46.1 µM), most hits filed as cytotoxic | actives 1.4% (n = 400,000) | AID 1347075; note: % is set by controls: 0 for no effect and ±100 for the full control effect; nearly all actives have a fitted effect of over 60% in size
#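 Viability of parental KB-3-1 cells, measured by CellTiter-Glo luminescence, followed a 72 h incubation at 37 °C with pinned compounds in phenol-red-free DMEM containing 10% FBS.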
# RGS4 inh – blocks human RGS4-accelerated GTP hydrolysis; P49798; Transcreener GDP fluorescence polarization, RGS4-accelerated GTP hydrolysis; Potency, µM (titrated, usually from 114 µM), without a hit: at the top dose activity change, negative = inhibition, usual class: inhibitors; actives 0.039% (n = 390,000); AID 504845; note: % is set by controls: 0 for no effect and ±100 for the full control effect; nearly all actives have a fitted effect of over 75% in size
# Target sequence (P49798 whole entry, looked up): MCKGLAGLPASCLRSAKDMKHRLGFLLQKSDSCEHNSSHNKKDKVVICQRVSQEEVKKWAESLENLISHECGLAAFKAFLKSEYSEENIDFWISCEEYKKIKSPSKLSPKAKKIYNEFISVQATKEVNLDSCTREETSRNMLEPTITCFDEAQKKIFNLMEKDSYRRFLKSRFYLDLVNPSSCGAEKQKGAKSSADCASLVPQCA
#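 MLSMR compounds (23 nl, pin-transferred) preincubated 10 min at room temperature with a 500nM (2x) first reagent, then RGS4 at 900nM (2x) plus Transcreener GDP mix added; fluorescence polarization (620/688 nm) read before and after 90 min at 30 °C.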
# SW480 rerep – induces DNA re-replication in SW480 colon adenocarcinoma cells. SW480 DNA re-replication, Hoechst DNA content imaging, 48 h. Potency, µM (highest dose often 46.1 µM), for inactives: top-dose re-replication activation, most hits filed as activators. actives 1.8% (n = 340,000). AID 624297; note: % of control where 0% means no effect; nearly all actives have a fitted effect of over 55% in size
#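 Treated cells incubate 48 hr (37 C, 5% CO2), are stained 40 min with Hoechst, and nuclear fluorescence is enumerated; a rise in nuclei with high DNA signal marks re-replication.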
# The depositor's hits bear a star; i = inactive; ? = inconclusive; nt = no result given; [ ] = another dose, or the depositor's remark. Unless noted, calls come from the whole dose curve; as a rule, active = well fitted curve in the direction sought with a large enough effect; inconclusive = small, poorly fitted or top-dose-only effect, or another doubt; inactive = no such curve, though single readings can be large; an effect the other way counts as inactive or inconclusive. Potency is the fitted concentration of half-maximal effect.
SMILES,PTAP TSG101 blk,KB-V1 MDR tox,MCF10A rereplic,KB-3-1 tox,RGS4 inh,SW480 rerep
Cc1cc(C)c(S(=O)(=O)Nc2ccc(-c3ccc(N4CCCCCC4)nn3)cc2)c(C)c1,nt,?,nt,i,-1%,nt
Cc1ccccc1CNC(=O)c1ccc(CS(=O)Cc2ccc(Cl)cc2)o1 (stereo not given),nt,nt,nt,nt,12%,nt
Cc1cc(O)c(C2=Nc3ccccc3SC(c3ccc(Cl)cc3)C2)c(=O)o1 (stereo not given),2%,?,5.2µM*,i,-48%,nt
CCOC(=O)N1CCN(S(=O)(=O)c2ccc3c(c2)oc(=O)n3C)CC1,-9%,23µM*,2%,i,-5%,-2%
COc1cccc(C2(C)NC(=O)N(CC(=O)c3cc(C)n(C4CC4)c3C)C2=O)c1 (stereo not given),-4%,16µM*,-1%,i,-2%,-4%
CCOc1ccc(CCNC(=O)CCn2c(=O)c3cccn3c3ccc(F)cc32)cc1OCC,nt,nt,nt,nt,-10%,nt
COc1ccc2ncc(S(=O)(=O)c3ccccc3)c(N3CCN(c4ccccc4)CC3)c2c1,-7%,i,14%,i,-11%,-10%
O=C(N/N=C/c1c(O)n(-c2ccccc2Cl)c(=O)c2ccccc12)c1cccnc1,17%,?,?,i,-8%,16µM*
Cn1c(SCC(=O)N2CCCC2)nc2ccccc2c1=O,-1%,i,-6%,i,-6%,-16%
CC(Oc1ccccc1F)C(=O)Nc1ccc2ccccc2c1 (stereo not given),0%,?,?,12µM*,7%[11.4 µM],1%
C=CCn1c(SCc2c(C)noc2C)nc2cc(C(=O)O)ccc2c1=O,-6%,?,2.9µM*,?,-12%,?
Cc1cc(C(=O)Nc2nc3c(s2)CCCC3)cs1,-3%,i,-1%,i,2%,20%
O=c1c2oc3ccccc3c2n(Cc2cccc(C(F)(F)F)c2)c(=O)n1Cc1ccc2c(c1)OCO2,nt,nt,nt,nt,8%,nt
Cc1ccc(C)c(N(C)C(=O)C2CCN(S(=O)(=O)c3cccc4nsnc34)CC2)c1,nt,i,nt,i,-5%,nt
COc1ccc(N(CC(=O)NCCSCc2ccc(C)cc2)S(=O)(=O)c2ccccc2)cc1,-2%,6.5µM*,?,?,-7%,3%
N=c1c(C(=O)NC2CCCC2)cc2c(=O)n3ccccc3nc2n1CCCN1CCOCC1,-1%,i,?,i,-6%,?
COc1ccc(-c2cc(-c3cccs3)nc3sc(C#N)c(N)c23)cc1,2%,?,16µM*,i,-52%,?
COc1cc(C(=O)c2ccc3c(c2)OCO3)cc(OC)c1OC,0%,3.3µM*,?,4.6µM*,3%,2.1µM*
C=C(C)COc1ccc(-c2nc(N)ncc2-c2ccc(OC)c(OC)c2)c(O)c1,-7%,i,?,i,-12%,13%
Cc1cc(F)ccc1NC(=O)Cn1c(=O)ccc2cc(S(=O)(=O)N3CCC(C)CC3)ccc21,nt,i,nt,i,-15%,nt
COc1cc2nc(CC(C)C)n(NC(=O)c3ccccc3Br)c(=O)c2cc1OC,-8%,i,6.5µM*,i,18%,0%
O=C(/C=C/c1ccccc1[N+](=O)[O-])N1CCCCC1,2%,i,-11%,i,-29%[11.4 µM],6%
CCC(C)(C)C1CCC2(CC1)NC(=O)N(CC(=O)NCCc1ccc(OC)c(OC)c1)C2=O (stereo not given),-6%,16µM*,2%,?,28%,-2%
CN(C)CC(O)Cn1c2ccc(Br)cc2c2cc(Br)ccc21 (stereo not given),nt,nt,nt,nt,0.67µM*,nt
Cc1cccc(-n2ncc(C(=O)NCc3ccccn3)c2C2CCN(C(=O)OC(C)(C)C)CC2)c1,nt,nt,nt,nt,3%,nt
SMILES,PTAP TSG101 blk,KB-V1 MDR tox,MCF10A rereplic,KB-3-1 tox,RGS4 inh,SW480 rerep
CCn1ccc2c(OCC(=O)Nc3ccc(C)c(Cl)c3)cccc2c1=O,nt,i,nt,i,-18%,nt
CC(C)Nc1nc(Cl)nc(N(C#N)CN2C(=O)c3ccccc3C2=O)n1,0%,i,16µM*,?,-48%,?
O=C1c2cccc3cccc(c23)C(=O)N1c1cccnc1,-7%,i,18µM*,i,8%,3%
CCCCNCc1cc(Cl)c(OCCC)c(OCC)c1,nt,16µM*,6%,i,1%,?
CCN1CCN(c2cc(-c3ccccc3)nc3cc(-c4cccc(F)c4)nn23)CC1,0%,?,10µM*,?,18%,?
Cc1ccc(C(=O)C[n+]2cc(-c3ccc(C)cc3)n3c2CCCCC3)cc1,-2%,i,?,0.92µM*,8%,11%
Cc1ccc(CSCC(=O)N2CCCC2)cc1,4%,i,?,i,-14%,-2%
O=C(Nc1ccccc1Br)c1ccccc1-c1ccccc1,-11%,?,13µM*,7.3µM*,-12%,16µM*
NC(=O)C(C(=O)/C=C/c1ccc(Cl)cc1)=C1SCCS1,-2%,6.5µM*,?,?,-25%,12%
O=C(CSc1oc(-c2ccccc2)nc1S(=O)(=O)c1ccc(Br)cc1)c1ccccc1,nt,i,nt,?,?,nt
COc1ccc(C(c2c(O)cc(C)n(Cc3ccco3)c2=O)N2CCCCC2)cc1OC (stereo not given),nt,i,nt,i,10%,nt
COc1cc(C(=O)NCCCNc2nc3cc(C)cc(C)c3cc2C#N)cc(OC)c1OC,-5%,5.8µM*,?,?,-16%,14%
CCOCCOC(=O)c1[nH]c2c(c1C)C(=O)CC(c1ccc(OC)c(OC)c1)C2 (stereo not given),-2%,?,21%,i,-11%,0%
N#Cc1ccc(S(=O)(=O)N2CCN(c3nc(-c4ccccc4)nc4ccccc34)CC2)cc1,nt,nt,nt,nt,11%,nt
COc1ccc(-c2sc3ccccc3c2-c2ccc(O)cc2)cc1,nt,i,?,?,-3%,6%
CC(=O)Nc1ccc(C)cc1-c1nc2ccccc2n(CC(=O)c2ccc(C)c(C)c2)c1=O,nt,i,nt,i,-7%,nt
COc1cccc(OC)c1C(=O)Nc1ccc2c(c1)OCCO2,-4%,i,2%,i,-10%,1%
CN(C)c1nc(NC(C)(C)C)nc(SCC(=O)Nc2ccccc2)n1,-4%,8.2µM*,1%,i,-2%,-3%
COc1ccc(-n2c(C)cc(C(=O)CSc3ccc(NC(C)=O)cc3)c2C)cc1,-1%,?,16µM*,i,-6%,13%
Cn1c(SCC(=O)Nc2nccs2)nnc1C12CC3CC(CC(C3)C1)C2,-7%,21µM*,5%,i,-8%,-1%
